The campaign covered roughly 5,500 compounds. About 2,000 (36%) were called active. Another 18% or so got no clear call; they are omitted. The list shows a part of the results. A number with no mark means an inactive call. No stated cut-off is given here; in the data, active means normalized growth mostly below about 0.91 (no sharp cut-off); inconclusive means no clear call, values can overlap the other calls; inactive means mostly above about 0.92.
Experiment: chemical genetic growth profiling, strain panel (AID 1159580);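 further: tested at 20 µM; growth read once vehicle control cultures reached saturation at 30 °C; 1 = growth at the plate median or of vehicle wells; lower values mean less growth of the strain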
Conditions: growth OD
[1] = S. cerevisiae deletion strains, locus YDR150W, strain NUM1, active compounds read low
[2] = S. cerevisiae deletion strains, locus YGR229C, strain SMI1, active compounds read low
[3] = S. cerevisiae deletion strains, locus YMR307W, strain GAS1, active compounds read low
[4] = S. cerevisiae deletion strains, locus YPL055C, strain LGE1, active compounds read low
[5] = S. cerevisiae deletion strains, locus YAL013W, strain DEP1, active compounds read low
[6] = S. cerevisiae deletion strains, locus YBR229C, strain ROT2, active compounds read low
[7] = S. cerevisiae deletion strains, locus YDL101C, strain DUN1, active compounds read low
[8] = S. cerevisiae deletion strains, locus YEL061C, strain CIN8, active compounds read low
[9] = S. cerevisiae deletion strains, locus YGR078C, strain PAC10, active compounds read low
[10] = S. cerevisiae deletion strains, locus YHR030C, strain SLT2, active compounds read low
[11] = S. cerevisiae deletion strains, locus YHR087W, strain rtc3, active compounds read low
[12] = S. cerevisiae deletion strains, locus YJL187C, strain SWE1, active compounds read low
[13] = S. cerevisiae deletion strains, locus YJR043C, strain POL32, active compounds read low
[14] = S. cerevisiae deletion strains, locus YJR075W, strain HOC1, active compounds read low
[15] = S. cerevisiae deletion strains, locus YLR039C, strain RIC1, active compounds read low
[16] = S. cerevisiae deletion strains, locus YLR058C, strain SHM2 (second series), active compounds read low
[17] = S. cerevisiae deletion strains, locus YLR085C, strain ARP6, active compounds read low
[18] = S. cerevisiae deletion strains, locus YLR262C, strain YPT6, active compounds read low
[19] = S. cerevisiae deletion strains, locus YML094W, strain GIM5, active compounds read low
[20] = S. cerevisiae deletion strains, locus YMR219W, strain ESC1, active compounds read low
[21] = S. cerevisiae deletion strains, locus YMR263W, strain SAP30, active compounds read low
[22] = S. cerevisiae deletion strains, locus YNL128W, strain TEP1, active compounds read low
[23] = S. cerevisiae deletion strains, locus YNL153C, strain GIM3, active compounds read low
[24] = S. cerevisiae deletion strains, locus YNL298W, strain CLA4 (second series), active compounds read low
[25] = S. cerevisiae deletion strains, locus YNL322C, strain KRE1, active compounds read low
[26] = S. cerevisiae deletion strains, locus YNR030W, strain Alg12, active compounds read low
[27] = S. cerevisiae deletion strains, locus YOL006C, strain TOP1, active compounds read low
[28] = S. cerevisiae deletion strains, locus YPL241C, strain CIN2, active compounds read low
[29] = S. cerevisiae deletion strains, locus YPR135W, strain CTF4, active compounds read low
[30] = S. cerevisiae strains, strain wild type, active compounds read low
[31] = S. cerevisiae deletion strains, locus YCL061C, strain MRC1, active compounds read low
[32] = S. cerevisiae deletion strains, locus YDL134C, strain PPH21, active compounds read low

## Cc1ccc(C(=O)O[C@H](C(=O)O)[C@H](OC(=O)c2ccc(C)cc2)C(=O)O)cc1
S. cerevisiae deletion strains, locus YAL040C, strain CLN3, active compounds read low
  normalized growth: 1.01
S. cerevisiae deletion strains, locus YCL061C, strain MRC1 (second series), active compounds read low
  normalized growth: 1
[1]
  normalized growth: 1.01
S. cerevisiae deletion strains, locus YDR363W, strain ESC2, active compounds read low
  normalized growth: 1.03
S. cerevisiae deletion strains, locus YER002W, strain NOP16, active compounds read low
  normalized growth: 1.01
[2]
  normalized growth: 1.01
[3]
  normalized growth: 0.99
S. cerevisiae deletion strains, locus YNL175C, strain NOP13, active compounds read low
  normalized growth: 1
S. cerevisiae deletion strains, locus YNL197C, strain WHI3, active compounds read low
  normalized growth: 1
S. cerevisiae deletion strains, locus YNL224C, strain SQS1, active compounds read low
  normalized growth: 1
S. cerevisiae deletion strains, locus YOR083W, strain WHI5 (second series), active compounds read low
  normalized growth: 0.997
[4]
  normalized growth: 0.999

## Cc1ccc(C(=O)c2ccccc2[N+](=O)[O-])cc1
[5]
  normalized growth: 0.989
[6]
  normalized growth: 0.99
[7]
  normalized growth: 0.983
[1]
  normalized growth: 0.957
[8]
  normalized growth: 0.979
[9]
  normalized growth: 0.982
[10]
  normalized growth: 0.797
[11]
  normalized growth: 0.964
[12]
  normalized growth: 0.987
[13]
  normalized growth: 0.99
[14]
  normalized growth: 0.943
[15]
  normalized growth: 0.913
[16]
  normalized growth: 0.995
[17]
  normalized growth: 0.9
[18]
  normalized growth: 0.948
[19]
  normalized growth: 0.96
[20]
  normalized growth: 0.98
[21]
  normalized growth: 0.98
[3]
  normalized growth: 0.622 (active)
[22]
  normalized growth: 1.01
[23]
  normalized growth: 0.954
[24]
  normalized growth: 0.934
[25]
  normalized growth: 0.997
[26]
  normalized growth: 0.939
[27]
  normalized growth: 0.779
[4]
  normalized growth: 0.946
[28]
  normalized growth: 0.828 (active)
[29]
  normalized growth: 0.8
[30]
  normalized growth: 1

## CCOC(=O)CSc1nnc(-c2cc(C(C)(C)C)nn2Cc2cccc(C)c2)n1C1CCCCC1
[5]
  normalized growth: 1.03
[6]
  normalized growth: 0.989
[7]
  normalized growth: 1.01
[1]
  normalized growth: 1
[8]
  normalized growth: 0.997
[9]
  normalized growth: 1.01
[2]
  normalized growth: 0.993
[10]
  normalized growth: 0.92
[11]
  normalized growth: 0.986
[12]
  normalized growth: 0.994
[13]
  normalized growth: 0.994
[14]
  normalized growth: 0.98
[15]
  normalized growth: 0.909
[16]
  normalized growth: 0.99
[17]
  normalized growth: 0.975
[18]
  normalized growth: 0.901
[19]
  normalized growth: 1.02
[20]
  normalized growth: 0.998
[21]
  normalized growth: 1
[23]
  normalized growth: 1.02
[24]
  normalized growth: 1
[25]
  normalized growth: 0.994
[26]
  normalized growth: 0.987
[4]
  normalized growth: 1.03
[28]
  normalized growth: 0.968
[29]
  normalized growth: 1.01

## Clc1cccc(-c2csc(Nc3cccnc3)n2)c1
[5]
  normalized growth: 0.935
[6]
  normalized growth: 0.998
[31]
  normalized growth: 0.957
[7]
  normalized growth: 1.04
[32]
  normalized growth: 0.997
[1]
  normalized growth: 0.954
[8]
  normalized growth: 0.993
[9]
  normalized growth: 0.979
[2]
  normalized growth: 1
[10]
  normalized growth: 0.729
[11]
  normalized growth: 0.974
[12]
  normalized growth: 0.957
[13]
  normalized growth: 0.921
[14]
  normalized growth: 0.978
[15]
  normalized growth: 0.951
[16]
  normalized growth: 0.99
[17]
  normalized growth: 0.839
[18]
  normalized growth: 1
[19]
  normalized growth: 0.971
[20]
  normalized growth: 0.992
[21]
  normalized growth: 0.914
[23]
  normalized growth: 0.971
[24]
  normalized growth: 0.881
[25]
  normalized growth: 1
[26]
  normalized growth: 0.968
[27]
  normalized growth: 0.979
[4]
  normalized growth: 0.839
[28]
  normalized growth: 0.915
[29]
  normalized growth: 0.884
[30]
  normalized growth: 0.997

## Clc1ccc(-c2csc(-c3ccno3)n2)s1
[5]
  normalized growth: 0.942
[6]
  normalized growth: 0.958
[31]
  normalized growth: 0.985
[7]
  normalized growth: 0.915
[32]
  normalized growth: 0.565 (active)
[1]
  normalized growth: 1.01
[8]
  normalized growth: 0.89 (active)
[9]
  normalized growth: 0.96
[10]
  normalized growth: 0.484 (active)
[11]
  normalized growth: 0.954
[13]
  normalized growth: 1.01
[14]
  normalized growth: 0.929
[15]
  normalized growth: 0.57 (active)
[16]
  normalized growth: 0.932 (active)
[17]
  normalized growth: 0.644 (active)
[18]
  normalized growth: 0.777 (active)
[19]
  normalized growth: 0.868
[20]
  normalized growth: 0.937 (active)
[21]
  normalized growth: 0.952
[3]
  normalized growth: 0.702
[22]
  normalized growth: 0.939
[23]
  normalized growth: 1
[24]
  normalized growth: 0.899
[25]
  normalized growth: 0.97
[26]
  normalized growth: 0.9
[27]
  normalized growth: 0.655 (active)
[4]
  normalized growth: 0.851
[28]
  normalized growth: 0.81 (active)
[29]
  normalized growth: 0.741

Reference: PubChem BioAssay AID1159580 (chemical genetic matrix, 2015)
